# From PMC12529666, “Dysregulation of AGO2-miRNA dynamics underlies the AGO2-associated Lessel–Kreienkamp syndrome”
# Columns and labels:
# Test in all cases: RNA Bind-n-Seq (nitrocellulose filter binding and sequencing); miR-122 guide loaded in AGO2; 60 min incubation; 30 mM Tris pH 8.0, 100 mM potassium acetate, 2 mM magnesium acetate, 0.5 mM TCEP, 0.005% NP-40, 0.01 mg/ml yeast tRNA; 3 nM AGO2-miR-122, 100 nM RNA library; 60; high values mean tight binding
# Details in all cases: protein: recombinant; tags: His6 (N-terminal, pFastBac HTA)
# AGO2 L192P = AGO2 L192P (Homo sapiens, UniProt Q9UKV8 1-859, L192P;S387D;S824A;S828D;S831D;S834A)
# Chain of AGO2 L192P (Q9UKV8 whole entry L192P/S387D/S824A/S828D/S831D/S834A): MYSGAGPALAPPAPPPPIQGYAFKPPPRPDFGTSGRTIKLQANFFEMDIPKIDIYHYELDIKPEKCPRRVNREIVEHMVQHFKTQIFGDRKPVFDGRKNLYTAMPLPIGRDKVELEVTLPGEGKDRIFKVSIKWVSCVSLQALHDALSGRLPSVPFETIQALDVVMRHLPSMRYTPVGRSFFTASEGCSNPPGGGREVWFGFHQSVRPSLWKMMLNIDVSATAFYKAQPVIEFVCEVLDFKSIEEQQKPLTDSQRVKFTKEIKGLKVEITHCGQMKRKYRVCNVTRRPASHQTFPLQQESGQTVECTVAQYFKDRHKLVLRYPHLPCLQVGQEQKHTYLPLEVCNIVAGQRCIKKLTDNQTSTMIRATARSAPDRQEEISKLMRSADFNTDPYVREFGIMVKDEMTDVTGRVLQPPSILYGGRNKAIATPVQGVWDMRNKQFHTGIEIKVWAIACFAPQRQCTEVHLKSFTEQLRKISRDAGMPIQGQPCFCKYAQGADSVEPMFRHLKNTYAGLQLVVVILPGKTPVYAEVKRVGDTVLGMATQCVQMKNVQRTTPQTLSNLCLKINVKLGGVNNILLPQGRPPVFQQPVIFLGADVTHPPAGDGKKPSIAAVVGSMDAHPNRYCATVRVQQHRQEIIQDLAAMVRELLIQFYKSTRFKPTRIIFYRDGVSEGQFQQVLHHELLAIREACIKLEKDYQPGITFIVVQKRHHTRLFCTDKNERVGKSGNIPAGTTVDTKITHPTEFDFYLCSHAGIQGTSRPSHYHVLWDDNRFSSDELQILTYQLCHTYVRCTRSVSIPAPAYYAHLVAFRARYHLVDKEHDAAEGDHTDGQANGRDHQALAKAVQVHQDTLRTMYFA
# Procedure, shortened: (§1)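 His-tagged AGO2 was expressed in Sf9 insect cells by baculovirus, loaded with a synthetic guide RNA, and purified by Ni-NTA and a biotinylated capture oligo. Bound RNA was extracted, reverse-transcribed, barcode-amplified and Illumina-sequenced. Fold enrichment is each sequence's read fraction divided by its input-library read fraction.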
# AGO2 A367P = AGO2 A367P (Homo sapiens, UniProt Q9UKV8 1-859, A367P;S387D;S824A;S828D;S831D;S834A)
# Chain of AGO2 A367P (Q9UKV8 whole entry A367P/S387D/S824A/S828D/S831D/S834A): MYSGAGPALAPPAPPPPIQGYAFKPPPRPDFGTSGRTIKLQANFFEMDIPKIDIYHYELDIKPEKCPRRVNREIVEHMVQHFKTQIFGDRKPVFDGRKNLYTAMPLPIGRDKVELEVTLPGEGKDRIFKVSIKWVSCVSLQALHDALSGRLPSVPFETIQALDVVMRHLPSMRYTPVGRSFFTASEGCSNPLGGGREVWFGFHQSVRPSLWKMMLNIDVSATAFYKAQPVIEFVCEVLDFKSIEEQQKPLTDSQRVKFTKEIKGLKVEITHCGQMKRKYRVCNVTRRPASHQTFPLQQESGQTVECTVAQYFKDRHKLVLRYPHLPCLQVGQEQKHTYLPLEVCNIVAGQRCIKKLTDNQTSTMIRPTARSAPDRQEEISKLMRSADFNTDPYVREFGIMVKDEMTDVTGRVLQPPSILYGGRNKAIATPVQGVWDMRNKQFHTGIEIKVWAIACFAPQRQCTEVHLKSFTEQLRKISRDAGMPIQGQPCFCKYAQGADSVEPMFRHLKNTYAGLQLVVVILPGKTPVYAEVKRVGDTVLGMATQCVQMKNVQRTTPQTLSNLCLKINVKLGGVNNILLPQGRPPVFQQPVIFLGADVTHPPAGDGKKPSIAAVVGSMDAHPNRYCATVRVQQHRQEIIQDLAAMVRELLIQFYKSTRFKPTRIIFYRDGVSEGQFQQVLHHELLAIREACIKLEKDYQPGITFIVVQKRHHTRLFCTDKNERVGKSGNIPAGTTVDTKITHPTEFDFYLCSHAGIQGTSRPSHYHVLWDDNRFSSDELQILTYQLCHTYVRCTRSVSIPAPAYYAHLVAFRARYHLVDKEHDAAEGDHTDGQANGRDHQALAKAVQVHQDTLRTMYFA
# Procedure, shortened: as §1
# AGO2 T357M = AGO2 T357M (Homo sapiens, UniProt Q9UKV8 1-859, T357M;S387D;S824A;S828D;S831D;S834A)
# Chain of AGO2 T357M (Q9UKV8 whole entry T357M/S387D/S824A/S828D/S831D/S834A): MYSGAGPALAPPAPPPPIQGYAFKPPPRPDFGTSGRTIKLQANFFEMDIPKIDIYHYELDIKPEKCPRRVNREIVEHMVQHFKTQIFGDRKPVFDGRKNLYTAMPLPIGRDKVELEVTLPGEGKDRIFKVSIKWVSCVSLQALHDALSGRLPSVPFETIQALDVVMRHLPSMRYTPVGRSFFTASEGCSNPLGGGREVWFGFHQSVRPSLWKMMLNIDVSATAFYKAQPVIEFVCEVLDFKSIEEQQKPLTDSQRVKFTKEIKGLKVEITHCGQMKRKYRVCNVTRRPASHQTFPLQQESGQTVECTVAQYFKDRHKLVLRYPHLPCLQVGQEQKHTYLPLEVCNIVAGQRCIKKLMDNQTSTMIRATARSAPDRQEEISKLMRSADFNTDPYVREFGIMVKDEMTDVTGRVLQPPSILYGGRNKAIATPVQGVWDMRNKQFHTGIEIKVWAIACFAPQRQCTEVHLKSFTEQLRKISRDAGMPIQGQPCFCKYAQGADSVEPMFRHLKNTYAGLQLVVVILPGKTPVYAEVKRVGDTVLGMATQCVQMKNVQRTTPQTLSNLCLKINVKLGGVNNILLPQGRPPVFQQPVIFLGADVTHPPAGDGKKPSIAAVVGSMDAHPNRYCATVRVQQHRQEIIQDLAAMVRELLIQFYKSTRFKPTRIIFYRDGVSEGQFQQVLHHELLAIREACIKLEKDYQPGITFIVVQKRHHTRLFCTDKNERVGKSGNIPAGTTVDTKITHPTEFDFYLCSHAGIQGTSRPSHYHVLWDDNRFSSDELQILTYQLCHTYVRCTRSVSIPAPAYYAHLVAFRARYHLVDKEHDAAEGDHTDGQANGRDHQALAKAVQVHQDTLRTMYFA
# Procedure, shortened: as §1
# AGO2 F182del = AGO2 F182del (Homo sapiens, UniProt Q9UKV8 1-859, S387D;S824A;S828D;S831D;S834A;del182-182)
# Chain of AGO2 F182del (Q9UKV8 other isoform, or with tags, fused parts or gaps S387D;S824A;S828D;S831D;S834A;del182-182): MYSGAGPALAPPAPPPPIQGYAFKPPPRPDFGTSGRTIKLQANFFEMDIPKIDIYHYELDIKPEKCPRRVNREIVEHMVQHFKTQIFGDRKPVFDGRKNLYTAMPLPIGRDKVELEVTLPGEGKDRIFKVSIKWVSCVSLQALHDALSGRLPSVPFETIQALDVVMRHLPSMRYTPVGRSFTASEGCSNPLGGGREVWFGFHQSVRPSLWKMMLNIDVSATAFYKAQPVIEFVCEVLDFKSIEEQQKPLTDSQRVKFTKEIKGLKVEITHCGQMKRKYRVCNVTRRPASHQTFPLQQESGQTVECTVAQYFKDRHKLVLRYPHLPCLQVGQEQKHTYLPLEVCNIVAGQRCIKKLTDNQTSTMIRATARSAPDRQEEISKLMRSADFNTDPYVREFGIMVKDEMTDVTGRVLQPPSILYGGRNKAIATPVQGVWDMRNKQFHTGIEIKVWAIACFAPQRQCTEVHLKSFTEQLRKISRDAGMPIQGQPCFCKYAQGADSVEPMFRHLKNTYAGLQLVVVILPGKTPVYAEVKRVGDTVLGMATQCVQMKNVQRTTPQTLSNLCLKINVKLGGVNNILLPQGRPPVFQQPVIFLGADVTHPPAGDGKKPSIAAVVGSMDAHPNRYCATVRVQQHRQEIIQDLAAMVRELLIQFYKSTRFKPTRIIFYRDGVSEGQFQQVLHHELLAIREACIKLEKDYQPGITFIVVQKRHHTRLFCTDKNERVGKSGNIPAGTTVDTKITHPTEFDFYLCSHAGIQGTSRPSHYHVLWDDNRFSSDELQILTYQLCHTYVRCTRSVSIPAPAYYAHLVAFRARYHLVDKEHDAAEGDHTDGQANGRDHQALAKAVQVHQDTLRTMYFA
# Procedure, shortened: as §1
Binder,binding signal (AGO2 L192P),binding signal (AGO2 A367P),binding signal (AGO2 T357M),binding signal (AGO2 F182del)
"ATACTCTA (ssRNA, constant regions annealed to DNA blockers; guide miR-122 5' phosphate) RNA 1: GAGUUCUACAGUCCGACGAUCCCAACAUACUCUACACCUGGAAUUCUCGGGUGCCAA RNA 2: UGGAGUGUGACAAUGGUGUUUG DNA 1: GATCGTCGGACTGTAGAACTC DNA 2: TTGGCACCCGAGAATTCCA",0.437 fold enrichment over input,0.187 fold enrichment over input,0.545 fold enrichment over input,0.128 fold enrichment over input
"ATACTTTG (ssRNA, constant regions annealed to DNA blockers; guide miR-122 5' phosphate) RNA 1: GAGUUCUACAGUCCGACGAUCCCAACAUACUUUGCACCUGGAAUUCUCGGGUGCCAA RNA 2: UGGAGUGUGACAAUGGUGUUUG DNA 1: GATCGTCGGACTGTAGAACTC DNA 2: TTGGCACCCGAGAATTCCA",0.38 fold enrichment over input,0.138 fold enrichment over input,0.553 fold enrichment over input,–
"ATATTCCG (ssRNA, constant regions annealed to DNA blockers; guide miR-122 5' phosphate) RNA 1: GAGUUCUACAGUCCGACGAUCCCAACAUAUUCCGCACCUGGAAUUCUCGGGUGCCAA RNA 2: UGGAGUGUGACAAUGGUGUUUG DNA 1: GATCGTCGGACTGTAGAACTC DNA 2: TTGGCACCCGAGAATTCCA",0.389 fold enrichment over input,0.136 fold enrichment over input,0.541 fold enrichment over input,–
"ATGTCCTG (ssRNA, constant regions annealed to DNA blockers; guide miR-122 5' phosphate) RNA 1: GAGUUCUACAGUCCGACGAUCCCAACAUGUCCUGCACCUGGAAUUCUCGGGUGCCAA RNA 2: UGGAGUGUGACAAUGGUGUUUG DNA 1: GATCGTCGGACTGTAGAACTC DNA 2: TTGGCACCCGAGAATTCCA",0.343 fold enrichment over input,0.122 fold enrichment over input,0.425 fold enrichment over input,–
"ATGTTTCG (ssRNA, constant regions annealed to DNA blockers; guide miR-122 5' phosphate) RNA 1: GAGUUCUACAGUCCGACGAUCCCAACAUGUUUCGCACCUGGAAUUCUCGGGUGCCAA RNA 2: UGGAGUGUGACAAUGGUGUUUG DNA 1: GATCGTCGGACTGTAGAACTC DNA 2: TTGGCACCCGAGAATTCCA",0.353 fold enrichment over input,0.123 fold enrichment over input,0.462 fold enrichment over input,–
"GTACCTTG (ssRNA, constant regions annealed to DNA blockers; guide miR-122 5' phosphate) RNA 1: GAGUUCUACAGUCCGACGAUCCCAACGUACCUUGCACCUGGAAUUCUCGGGUGCCAA RNA 2: UGGAGUGUGACAAUGGUGUUUG DNA 1: GATCGTCGGACTGTAGAACTC DNA 2: TTGGCACCCGAGAATTCCA",0.347 fold enrichment over input,0.128 fold enrichment over input,0.482 fold enrichment over input,–
"GTGTCTCG (ssRNA, constant regions annealed to DNA blockers; guide miR-122 5' phosphate) RNA 1: GAGUUCUACAGUCCGACGAUCCCAACGUGUCUCGCACCUGGAAUUCUCGGGUGCCAA RNA 2: UGGAGUGUGACAAUGGUGUUUG DNA 1: GATCGTCGGACTGTAGAACTC DNA 2: TTGGCACCCGAGAATTCCA",0.345 fold enrichment over input,0.125 fold enrichment over input,0.468 fold enrichment over input,–
"ATGCCTTG (ssRNA, constant regions annealed to DNA blockers; guide miR-122 5' phosphate) RNA 1: GAGUUCUACAGUCCGACGAUCCCAACAUGCCUUGCACCUGGAAUUCUCGGGUGCCAA RNA 2: UGGAGUGUGACAAUGGUGUUUG DNA 1: GATCGTCGGACTGTAGAACTC DNA 2: TTGGCACCCGAGAATTCCA",0.356 fold enrichment over input,0.131 fold enrichment over input,0.51 fold enrichment over input,–
"ACGCCTCG (ssRNA, constant regions annealed to DNA blockers; guide miR-122 5' phosphate) RNA 1: GAGUUCUACAGUCCGACGAUCCCAACACGCCUCGCACCUGGAAUUCUCGGGUGCCAA RNA 2: UGGAGUGUGACAAUGGUGUUUG DNA 1: GATCGTCGGACTGTAGAACTC DNA 2: TTGGCACCCGAGAATTCCA",0.351 fold enrichment over input,0.15 fold enrichment over input,0.48 fold enrichment over input,–
"ATGCCCTA (ssRNA, constant regions annealed to DNA blockers; guide miR-122 5' phosphate) RNA 1: GAGUUCUACAGUCCGACGAUCCCAACAUGCCCUACACCUGGAAUUCUCGGGUGCCAA RNA 2: UGGAGUGUGACAAUGGUGUUUG DNA 1: GATCGTCGGACTGTAGAACTC DNA 2: TTGGCACCCGAGAATTCCA",0.457 fold enrichment over input,0.166 fold enrichment over input,0.544 fold enrichment over input,–
"ATGCTTCG (ssRNA, constant regions annealed to DNA blockers; guide miR-122 5' phosphate) RNA 1: GAGUUCUACAGUCCGACGAUCCCAACAUGCUUCGCACCUGGAAUUCUCGGGUGCCAA RNA 2: UGGAGUGUGACAAUGGUGUUUG DNA 1: GATCGTCGGACTGTAGAACTC DNA 2: TTGGCACCCGAGAATTCCA",0.336 fold enrichment over input,0.127 fold enrichment over input,0.474 fold enrichment over input,–
